Assay outcomes as filed in PubChem.
Not all results are given here.
CYP2C19 inh: blockers of cytochrome P450 2C19 activity – biochemical, luminescence, ADME assay, primary screen; CYP2C19 Supersomes, luciferin-H EGE luminescence, 30 min; P33261; 21% of 96,000 active; inhibition, % at 5 µM;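 active = CYP2C19 inhibition above a set limit at 5 µM in the primary screen, cut at about 50% in these data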;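 note: plate controls were negative control wells for no effect and 2.5 mM tranylcypromine positive control for full effect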
PostGolgi yeast: phenotypic screen on post-Golgi transport, primary screen | post-Golgi transport phenotypic cell assay | inhibition, % at 10 µM | 0.9% of 98,000 active;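 note: yeast cells grown in 1536-well plates; yeast grown about 18 h at 30C before absorbance read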
CYP2C19 act: human CYP2C19 activators, primary screen, biochemical, luminescence; recombinant CYP2C19, luciferin-H EGE luminescence; hits give high values; 0 = fully inhibited enzyme, 1 = untreated enzyme; activation factor at 5 µM; 96,000 tested, under 10 active; AID 1025, 2008;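 active = activation factor of at least 2 at 5 µM in the primary screen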;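 note: 0 = wells with 2.5 mM tranylcypromine and 1 = vehicle-only wells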
PostGolgi ctrl: growth inhibition of yeast control strain, primary screen, counter-screen for post-Golgi transport modulator project; AID 738, 2007; inhibition, % at 10 µM; 5% of 98,000 active; efflux-deficient yeast background strain, growth absorbance A615, 16 h
CYP2C9 inhib: blockers of cytochrome P450 2C9 activity – biochemical, luminescence, ADME assay, primary screen; 20% of 96,000 active; inhibition, % at 5 µM; CYP2C9 Supersomes, luciferin-H conversion; AID 777, 2007; P11712;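 active = blocking of liver enzyme CYP2C9 beyond about 50% at 5 µM, limit read from the data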
Target sequence (P11712 whole entry, looked up): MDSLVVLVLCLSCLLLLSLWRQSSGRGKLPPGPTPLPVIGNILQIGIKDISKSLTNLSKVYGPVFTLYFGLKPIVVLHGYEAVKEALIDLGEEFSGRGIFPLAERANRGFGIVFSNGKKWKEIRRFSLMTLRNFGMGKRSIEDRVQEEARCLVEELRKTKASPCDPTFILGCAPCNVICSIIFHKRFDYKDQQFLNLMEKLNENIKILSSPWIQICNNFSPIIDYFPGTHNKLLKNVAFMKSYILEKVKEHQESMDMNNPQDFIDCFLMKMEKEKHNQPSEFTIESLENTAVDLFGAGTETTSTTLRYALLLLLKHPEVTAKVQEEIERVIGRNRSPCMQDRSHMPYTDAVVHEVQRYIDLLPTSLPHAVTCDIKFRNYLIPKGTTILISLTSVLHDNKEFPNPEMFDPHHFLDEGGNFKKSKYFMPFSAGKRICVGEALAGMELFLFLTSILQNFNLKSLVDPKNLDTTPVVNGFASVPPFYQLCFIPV
CYP2C9 activ: human CYP2C9 activators, primary screen, biochemical, luminescence; Cytochrome P450 2C9 (Homo sapiens), P11712; recombinant CYP2C9, luciferin-H conversion; hits give high values; factor 1 = untreated enzyme, 0 = blocked; activation factor at 5 µM; 1.4% of 96,000 active;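 active = activation factor of 2 or more for CYP2C9 at a 5 µM dose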;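 note: 0 = sulfaphenazole-blocked wells and 1 = vehicle-only wells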
Active calls of the source: *; nt = not tested or not shown. Cut-off read from the data, not from the text of the source, unless noted: active = inhibition above about 30%; inactive = the rest.

SMILES	CYP2C19 inh	PostGolgi yeast	CYP2C19 act	PostGolgi ctrl	CYP2C9 inhib	CYP2C9 activ
COC(=O)c1c(C)[nH]c(C(=O)CSc2nnnn2-c2ccccc2)c1C	-8.7	-18.9	1.1	7.9	-3.5	1
CC(NS(=O)(=O)c1ccccc1)C1COc2ccccc2O1 (stereo not given)	53.7*	0.6	0.5	-3.7	10.9	0.9
COC(C(=O)Nc1ccc(S(=O)(=O)N2CCCCC2)cc1)c1ccccc1 (stereo not given)	46.1	-8.3	0.5	9.1	80.2*	0.2
O=C(CSc1ncn(-c2ccccc2)n1)N1CCc2ccccc21	26.7	-9.2	0.7	3.9	7.3	0.9
COc1ccc(C2C3=C(CCCC3=O)Nc3nc(C(F)(F)F)nn32)c(OC)c1OC (stereo not given)	32.6	-6.3	0.7	-3.8	35.5	0.6
Cc1cc(NC(=O)COC(=O)c2cc(S(=O)(=O)N3CCOCC3)ccc2N2CCCCC2)no1	12.5	-3.2	0.9	3.1	18.3	0.8
CCCCCn1c(CCNC(=O)c2cccs2)nc2ccccc21	96.3*	-6.1	0	2.7	91.8*	0.1
C=CCn1c(SCC(=O)Nc2nc(C)cs2)nnc1C(CO)NC(=O)c1ccccc1 (stereo not given)	41.1	-7.2	0.6	3.3	11.1	0.9
Fc1ccc(-c2nc3c(Cl)cc(C(F)(F)F)cn3c2Cl)cc1	23.3	-3.3	0.8	-1.8	6.8	0.9
O=C(CSc1ncn(-c2ccccc2)n1)Nc1nc2ccccc2s1	64.9*	3.0	0.4	25.5	64.6*	0.4
Cc1ccc(C(=O)NC(=S)NCC2CCCO2)cc1 (stereo not given)	68.3*	-5.2	0.3	-0.8	37.1	0.6
CCc1ccc(OCC(=O)N(C)CCC#N)c(Br)c1	9.5	-14.1	0.9	39.0*	-15.4	1.2
CCOc1ccc(C=NC23CN4CN(CN(C4)C2)C3)cc1	5.3	3.2	0.9	17.6	-9.4	1.1
O=C(Cn1c(=O)oc2cc(S(=O)(=O)NCc3ccccc3)ccc21)NCc1ccco1	1.6	-1.4	1	15.4	61.1*	0.4
c1ccc(N2CCN(c3nnnn3-c3ccccc3)CC2)cc1	99.8*	-9.9	0	0.0	93.2*	0.1
Cn1c(C(=O)NCC2CCCO2)cc2c(=O)n3ccccc3nc21 (stereo not given)	24.6	-3.0	0.8	-4.0	21.7	0.8
COc1ccc(NC2SC(=O)N(CC(=O)O)C2=O)cc1 (stereo not given)	-2.2	8.8	1	36.8*	-1.4	1
COC(=O)c1ccc(NC(=O)CC2C(=O)N(c3ccc(C)cc3)C(=O)N2CC(C)C)cc1 (stereo not given)	37.6	0.9	0.6	3.1	41.0	0.6
COC(=O)C(C)Sc1nc2c(c(=O)[nH]c(=O)n2C)n1CCC(C)C (stereo not given)	nt	0.2	nt	13.2	nt	nt
O=C(NCCc1c[nH]c2ccccc12)C1CCC(Cn2c(=S)[nH]c3ccccc3c2=O)CC1 (stereo not given)	99.9*	-2.5	0	10.1	97.8*	0
O=C(O)CSc1nnc(-c2ccncc2)n1CCc1ccccc1	5.4	15.7	0.9	9.3	3.8	1
COc1cc2c(cc1OC)CN(C(C)C(=O)N1CCc3ccccc31)CC2 (stereo not given)	21.2	-7.5	0.8	17.9	38.4	0.6
OC(COCC1COc2ccccc2O1)CN1CCN(c2ccccn2)CC1 (stereo not given)	19.0	1.5	0.8	-10.4	-14.4	1.1
CC(=O)NC1(c2ccc(F)cc2)CCN(C(=O)Nc2ccc(F)cc2F)CC1	44.8	27.4	0.6	5.0	21.3	0.8
Cc1ccc(C(C(=O)NC(C)(C)C)N(C(=O)c2csnn2)c2ccccc2F)o1 (stereo not given)	7.0	-10.4	0.9	5.6	4.5	1
Cc1ccccc1NC(=O)C1CCCN(S(=O)(=O)c2c(C)noc2C)C1 (stereo not given)	9.3	2.4	0.9	12.0	2.0	1
O=C(C1CCCN(S(=O)(=O)c2cccnc2)C1)N1CCn2c1nc1ccccc12 (stereo not given)	-3.7	-0.5	1	6.7	5.8	0.9
